# Test results published in PubChem BioAssay (NCI).
# About 83,000 compounds went through this panel and 20% of them were active in at least one assay; those are over-represented in the sample as a whole.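 Negative percent growth values reflect cell death: -40 means 40% of the cells present at the start died, and -100 means all died.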 A number with no mark means an inactive call. Activity calls are given as the source filed them. Rule for the calls: active = growth percent below 10; inactive = the rest.
# Tested on: K-562 leukemia
# Assay: NCI-60 one-dose screen, 48 h (100 = growth as untreated, 0 = no growth, -100 = all killed)
# Settings: 10 µM unless noted
row,SMILES,growth
1,COc1cccc(/C=C2\Oc3cc(OCCN4CCCC4)ccc3C2=O)c1,-26.9% (active)
2,COc1ccc(-c2nc3ccc(-c4nc5ccc(N6CCN(c7ccncc7)CC6)cc5[nH]4)cc3[nH]2)cc1OC,29.5%
3,Cc1ccc(C2=NN3C(C2)c2cc(Br)ccc2OC32CCN(Cc3ccccc3)CC2)o1 (centres undefined),85.3%
4,COc1cc2c(cc1-c1c(C)noc1C)ncc1nc(-c3ccccn3)n([C@H](C)COC(F)F)c12,32.8%
5,Cc1oc(-c2ccc(Cl)cc2Cl)cc1C(=O)Nc1nccs1,95.1%
6,COc1ccc2c(c1)c(-c1nonc1-c1cn(C)c3ccccc13)cn2C,10.5%
7,COC(=O)c1ccc(NC(=O)c2ccc(-c3cccc([N+](=O)[O-])c3)o2)cc1,105%
8,COc1cccc(C2=NN3C(C2)c2cc(Br)cc(OC)c2OC32CCN(Cc3ccccc3)CC2)c1 (centres undefined),105%
9,O=C1c2cc3c(cc2-c2c1c1cc(F)c(F)cc1c(=O)n2CCCn1ccnc1)OCO3,8.61% (active)
10,Cc1ccc2c(C(C[N+](=O)[O-])c3ccccc3F)c(-c3ccccc3)[nH]c2c1 (centres undefined),11.8%
11,Cc1ccccc1COc1ccc(-c2onc(C)c2-c2ccc(Cl)cc2)cc1,14.4%
12,COC[C@H](C)n1c(C2CCOCC2)nc2cnc3cc(-c4c(C)noc4C)c(OC)cc3c21,39.1%
13,C#CCOc1ccc2ncnc(NCc3cccc(NC(=O)CCl)c3)c2c1,11.7% [8.25 µM]
14,COc1cc(-c2nn(C)nc2-c2cc3ccccc3s2)cc(OC)c1OC,8.42% (active)
15,O=C1NC(=S)N[C@H]1CC(=O)n1cnc2ccccc21,114%
16,O=S(=O)(Nc1ccc(I)cc1F)c1ccc(-c2cnc(C3CC3)o2)cc1,13.2%
17,CC[C@@H](C(=O)[C@@H](C)[C@@H](O)[C@H](C)[C@@H]1O[C@@H]([C@@H](CC)C(=O)O)CC[C@@H]1C)[C@H]1OC2(C=C[C@@H](O)[C@]3(CC[C@@](C)([C@H]4CC[C@](O)(CC)[C@H](C)O4)O3)O2)[C@H](C)C[C@@H]1C (some centres undefined),-33.8% (active)
18,CCOC(=O)c1csc(NC(=O)COc2cccc(/C=C3\CSc4ccccc4C3=O)c2)n1,-64.3% (active)
19,CN1CCN(c2ccc3nc(-c4ccc(OCCCCN5CCN(CCCCN6C(=O)c7cccc8cccc(c78)C6=O)CC5)cc4)[nH]c3c2)CC1,56.5%
20,Cc1ncc(C(=O)Nc2ccc(CN3CCN(C)CC3)c(C(F)(F)F)c2)cc1C#Cc1cnc2cccnn12,0.556% (active)

row,SMILES,growth
1,Cc1nc2c3c(-c4ccccc4)c(-c4ccccc4)oc3ncn2n1,94.3%
2,O=C(N/N=C/c1ccccc1O)c1ccccc1Nc1ccnc(C(F)(F)F)c1,17.7%
3,COC(=O)[C@]12CCC(C)(C)C[C@H]1[C@H]1C(=O)C[C@@H]3[C@@]4(C)c5c([nH]c6ccccc6c5=O)C(C)(C)[C@@H]4CC[C@@]3(C)[C@]1(C)CC2,18.9%
4,COc1ccc(-c2n[nH]nc2-c2csc3ccccc23)cc1OC,9.48% (active)
5,O=C1c2ccccc2C(=O)c2c(N=Nc3[nH]c(=S)[nH]c3O)cccc21,9.57% (active)
6,Cn1c(NCCc2ccc(O)c(O)c2)nc2c1c(=O)n(Cc1ccc(Br)cc1)c(=O)n2C,81%
7,Cc1ccc(/C=C2\SC(=S)N(CC(=O)NCCCN3CCOCC3)C2=O)cc1,89.6%
8,Cc1ccc(C2Oc3ccccc3C3CC(c4cccs4)=NN32)cc1 (centres undefined),101%
9,C=CC(=O)Nc1cccc(-c2nc(SC)nc(NCCc3ccc(OC)c(OC)c3)c2C#N)c1,31.2%
10,Cc1nc(/N=C(\N)NC(=O)Nc2cccc([N+](=O)[O-])c2)sc1C,14.3%
11,COc1ccc(-n2nc(C)c3c(Nc4ccc(NC(=O)Nc5ccc(Cl)c(C(F)(F)F)c5)cc4)ncnc32)cc1,5.84% (active)
12,O=C(/C=C/c1cccc([N+](=O)[O-])c1)c1ccc(O)c(CN2CCN(c3cc4c(cc3F)c(=O)c(C(=O)O)cn4C3CC3)CC2)c1,6.49% (active)
13,CCC([N+](=O)[O-])S(=O)(=O)c1ccc(C)cc1 (centres undefined),115%
14,Cc1cn2c(/C=C3/C(=O)Nc4c3ccc3ccccc43)c(C(F)(F)F)nc2s1,8.76% (active)
15,O=C1c2cc3c(cc2-c2c1c1ccc(F)cc1c(=O)n2C[C@H](O)[C@@H](O)[C@H](O)CO)OCO3,9.69% (active)
16,O=C(Nc1cccc2[nH]c(C(F)(F)F)nc12)c1ccc(-n2cnnn2)cc1,21.5%
17,Fc1ccc(CNc2cccc3[nH]c(C(F)(F)F)nc23)cc1,13%
18,O=C1c2cc3c(cc2-c2c1c1ccc(F)cc1c(=O)n2CCCNCCO)OCO3,-55.7% (active)
19,N#CN1CC[C@H](C(=O)Nc2cc3cc(C(N)=O)ccc3cn2)C1,2.99% (active)
